Results on 27 compounds are retold here after PubChem BioAssay (NCATS).

Several values for one entry are separate records, joined by “and”; a condition that tells them apart may be missing. Equal values may be shown once. Inconclusive results are not listed. Values without a mark were called inactive. Activity calls are given as the source filed them. The call rests on the fitted dose curve; in most records, active means well fitted curve in the direction sought with a large enough effect; inconclusive means small, poorly fitted or top-dose-only effect, or another doubt; inactive means no such curve, though single readings can be large; an effect the other way counts as inactive or inconclusive.
Further: nearly all actives have a fitted effect of over 70% in size.
On the % scale 0 is the no-effect control and ±100 the full control effect; potency means the concentration at half of the fitted maximal effect.

The nature of the first assay: Primary qHTS for inhibitors of nuclear receptor binding SET domain protein 2 (NSD2) in an isogenic RCH-ACV NSD2 p.E1099K mutant (9B) (AID 1645876). Conditions: RCH-ACV NSD2 E1099K (9B) viability, CellTiter-Glo, 72 h; series mostly up to 44.9 µM; activity change, negative = viability loss: at the top concentration.
With `COc1cc2c(cc1-c1c(C)noc1C)ncc1[nH]c(=O)n([C@H](C)c3ccccn3)c12`, the Potency is 0.468 µM (active). As for `C[C@@H](Oc1cc(-c2cnn(C3CCNCC3)c2)cnc1N)c1c(Cl)ccc(F)c1Cl`, the Potency was 1.45 µM (active) and 1.83 µM (active) and 1.48 µM (active). Consider `O=c1c2ccccc2nc2n1CCc1c-2[nH]c2ccccc12`, for which the “activity change, negative = viability loss” value was -6.17%. Regarding `Cc1cc(Nc2ncnc3ccc(-c4ccc(CNCCS(C)(=O)=O)o4)cc23)ccc1Oc1ccn2ncnc2c1`, the Potency was 16.3 µM (active) and 16.6 µM (active). On the same count and under the same terms, with `CS(=O)(=O)c1ccc(-c2cnc(N)c(C(=O)Nc3ccccc3)n2)cc1` the figure was 2.63 µM (active); with `CC(C)(O)CCc1ccc(OCc2cc(-c3cccc(OC(F)F)c3)c3ncccc3c2)cc1`, 20.9 µM (active); with `COc1cc2c(Oc3ccc(-c4cnc(Nc5ccc(F)cc5)n(C)c4=O)cc3F)ccnc2cc1OCCCN1CCOCC1`, 4.09 µM (active) and 1.48 µM (active). On the same count and under the same terms, with `Cc1cc(Nc2cc(CN3CCOCC3)c3nc(C)c(Cc4ccc(Cl)cc4F)n3n2)n[nH]1` the figure was 3.26 µM (active) and 1.86 µM (active). On the same count and under the same terms, with `COc1cc(C(C)C)c2c(c1)S(=O)(=O)N(COc1cc(=O)n3cccc(OCCN4CCCCC4)c3n1)C2=O` the figure was 14.8 µM (active); with `CC(C)(C)c1cnc(CSc2cnc(NC(=O)C3CCNCC3)s2)o1`, 0.209 µM (active). For the compound `CC(C)C[C@H](NC(=O)CNC(=O)c1cc(Cl)ccc1Cl)B(O)O`, the Potency was 0.148 µM (active).

`O=C(NCCCNc1nc(Nc2cccc(NC(=O)N3CCCC3)c2)ncc1I)c1cccs1`: the Potency was 5.8 µM (active) and 1.48 µM (active).

Consider `OCCCNc1cc(-c2ccnc(Nc3cccc(Cl)c3)n2)ccn1`, for which the Potency was 29 nM (active) and 52.5 nM (active). For the compound `Cc1ccc(-c2ncn(-c3ccc(Nc4nccc(-c5cccc(N6CCOCC6)c5)n4)cc3)n2)cn1`, the Potency was 1.05 µM (active). On the same count and under the same terms, with `C#Cc1cccc(Nc2ncnc3cc(OC)c(OCCCCCCC(=O)NO)cc23)c1` the figure was 515 nM (active) and 590 nM (active); with `CC[C@@]1(O)C(=O)OCc2c1cc1n(c2=O)Cc2cc3cc(O)ccc3nc2-1`, 0.0209 µM (active). Take `CCCn1c(=O)c2[nH]c(-c3cnn(Cc4cccc(C(F)(F)F)c4)c3)nc2n(CC)c1=O`: the Potency entry is “inactive”. On to `COc1cc2c(NC3CCN(C(C)C)CC3)nc(C3CCCCC3)nc2cc1OCCCN1CCCC1`, for which the Potency is 9.16 µM (active) and 8.33 µM (active). Same read-out and setting: the same measure for `C[C@]1(CO)CN(c2cc(C(=O)Nc3ccc4c(c3)-c3c(c(C(N)=O)nn3-c3ccc(F)cc3)CC4)c(Cl)cn2)C[C@@]1(C)CO`: 3.25 µM (active); for `COc1ccc(-c2cc3c(C)nc(N)nc3n(C3CCC(OCCO)CC3)c2=O)cn1` (centres undefined): 20.5 nM (active) and 41.7 nM (active); for `O=C(O)c1ccc2c(c1)nc(Nc1cccc(Cl)c1)c1ccncc12`: 4.59 µM (active) and 2.95 µM (active). On the same count and under the same terms, with `Nc1ccccc1NC(=O)c1ccc(CNc2nccc(-c3cccnc3)n2)cc1` the figure was 258 nM (active) and 590 nM (active); with `O=C(CCCCCCNC(=O)c1cnc(N(c2ccccc2)c2ccccc2)nc1)NO`, 728 nM (active) and 2.95 µM (active).

As for `CC(=O)OCCN1C(=O)c2c(C)nc3ccc(S(=O)(=O)N4CCOCC4)cc3c2C1=O`, the compound was classed as inactive.

In the case of `OCc1ccc(-c2ccc(-c3ccc(CO)s3)o2)s1`, the Potency was 50.2 nM (active) and 934 nM (active).

As to `Cn1c(CNc2ccc(C(=N)N)cc2)nc2cc(C(=O)N(CCC(=O)O)c3ccccn3)ccc21`, the Potency entry was “inactive”. For `CN1CCC(CNc2ccc3ncc(-c4cccc(OC(F)(F)F)c4)n3n2)CC1`, the Potency is 2.58 µM (active) and 4.68 µM (active).

A short description of another assay: Primary qHTS for inhibitors of nuclear receptor binding SET domain protein 2 (NSD2) in an RCH-ACV wild type WT cells (2C) (AID 1645877). Conditions: RCH-ACV (leukaemia line) NSD2 WT (2C) viability, CellTiter-Glo, 72 h; series mostly up to 44.9 µM; activity change, negative = cell killing: at the top concentration.
On to `O=c1c2ccccc2nc2n1CCc1c-2[nH]c2ccccc12`, for which the “activity change, negative = cell killing” value was -19.5%. On to `Cc1cc(Nc2cc(CN3CCOCC3)c3nc(C)c(Cc4ccc(Cl)cc4F)n3n2)n[nH]1`, for which the Potency is 2.59 µM (active) and 1.18 µM (active). Regarding `O=C(NCCCNc1nc(Nc2cccc(NC(=O)N3CCCC3)c2)ncc1I)c1cccs1`, the Potency was 5.8 µM (active). The same measure, in the same setting: with `OCCCNc1cc(-c2ccnc(Nc3cccc(Cl)c3)n2)ccn1` the figure was 51.7 nM (active) and 33.2 nM (active); with `C#Cc1cccc(Nc2ncnc3cc(OC)c(OCCCCCCC(=O)NO)cc23)c1`, 230 nM (active) and 296 nM (active). The same measure, in the same setting: with `COc1ccc(-c2cc3c(C)nc(N)nc3n(C3CCC(OCCO)CC3)c2=O)cn1` (centres undefined) the figure was 20.5 nM (active) and 41.7 nM (active); with `OCc1ccc(-c2ccc(-c3ccc(CO)s3)o2)s1`, 31.7 nM (active) and 1.32 µM (active).
